The values that follow come from PubChem BioAssay (NCATS).

Molecules are shown by their SMILES. Inconclusive results are not listed. A number with no mark means an inactive call. The source made the active and inactive calls. Calls come from the whole dose curve; as a rule, active = well fitted cell-killing curve with a large enough effect; inconclusive = small, poorly fitted or top-dose-only effect, or effect the other way; inactive = no such curve, though single readings can be large or run the other way.

Test [1] is described as follows: Quantitative High-Throughput drug screen in 47 multiple myeloma cell lines against the NCATS MIPE library collection: MM1R_ATCC cell viability assay (AID 1918981). Note: nearly all actives have a fitted effect of over 35% in size. Note: potency is the fitted concentration of half-maximal effect. Summed up:
(§1)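 qHTS format: cells plated (500/well), pin-dosed with MIPE 4.0 compounds, kept 48 h at 37 °C. Readout was CellTiter-Glo luminescence, median RLU.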

Test [2] in a line: Quantitative High-Throughput drug screen in 47 multiple myeloma cell lines against the NCATS MIPE library collection: KMS28PE_JCRB cell viability assay (AID 1918983). Note: nearly all actives have a fitted effect of over 35% in size. Note: potency is the fitted concentration of half-maximal effect. Summed up:
as §1

The nature of test [3]: Quantitative High-Throughput drug screen in 47 multiple myeloma cell lines against the NCATS MIPE library collection: KMS34_JCRB cell viability assay (AID 1918985). Note: nearly all actives have a fitted effect of over 40% in size. Note: potency is the fitted concentration of half-maximal effect. In outline: as §1
Test [4] is described as follows: Quantitative High-Throughput drug screen in 47 multiple myeloma cell lines against the NCATS MIPE library collection: OCIMY7_PLB cell viability assay (AID 1918987). Note: potency is the fitted concentration of half-maximal effect; nearly all actives have a fitted effect of over 65% in size. Summed up: as §1
The nature of test [5]: Quantitative High-Throughput drug screen in 47 multiple myeloma cell lines against the NCATS MIPE library collection: OPM1_PLB cell viability assay (AID 1918989). Note: nearly all actives have a fitted effect of over 40% in size. Note: potency is the fitted concentration of half-maximal effect. Summed up: as §1
Test [6] is described as follows: Quantitative High-Throughput drug screen in 47 multiple myeloma cell lines against the NCATS MIPE library collection: SKMM1_PLB cell viability assay (AID 1919863). For viability: series mostly up to about 46 µM. Note: nearly all actives have a fitted effect of over 35% in size. Note: potency is the fitted concentration of half-maximal effect. The settings on record: SKMM1 myeloma viability, CellTiter-Glo ATP, 48 h; viability: stronger effect = lower value. In outline: as §1
The nature of test [7]: Quantitative High-Throughput drug screen in 47 multiple myeloma cell lines against the NCATS MIPE library collection: U266_ATCC cell viability assay (AID 1919864). Note: potency is the fitted concentration of half-maximal effect; nearly all actives have a fitted effect of over 35% in size. In outline: as §1
A short description of test [8]: Quantitative High-Throughput drug screen in 47 multiple myeloma cell lines against the NCATS MIPE library collection: OCIMY5_PLB cell viability assay (AID 1918988). Note: nearly all actives have a fitted effect of over 65% in size. Note: potency is the fitted concentration of half-maximal effect. Summed up: as §1
The nature of test [9]: Quantitative High-Throughput drug screen in 47 multiple myeloma cell lines against the NCATS MIPE library collection: LP1_DSMZ cell viability assay (AID 1918982). Note: nearly all actives have a fitted effect of over 35% in size. Summed up:
as §1

Regarding `O=C(O)c1ccc2c(c1)nc(Nc1cccc(Cl)c1)c1ccncc12`, the Potency in test [1] is 10500 nM (active); in [2], 13200 nM (active); in test [3], 10500 nM (active); in test [4], 2350 nM (active); in [5], 9350 nM (active); in test [6], 10500 nM (active). Besides, the Potency in [7] is 5260 nM (active).

As for `Nc1cc(C(F)(F)F)c(-c2cc(N3CCOCC3)nc(N3CCOCC3)n2)cn1`, the Potency in test [1] was 1180 nM (active); in test [2], 935 nM (active); in [3], 833 nM (active); in [4], 590 nM (active); in test [8], 187 nM (active); in test [6] it was 662 nM (active). Besides, the Potency in test [7] was 4690 nM (active).

For `COc1ccc(C(=O)CC2(O)C(=O)Nc3c(Cl)ccc(Cl)c32)cc1` (stereo not drawn), the Potency was 5260 nM (active) in test [1]; 3720 nM (active) in [2]; 2960 nM (active) in test [3]; 526 nM (active) in test [4]; 9350 nM (active) in test [5]; 1180 nM (active) in test [6].

Take `CN[C@H]1CCc2cc(OC)c(OC)c(OC)c2-c2ccc(OC)c(=O)cc21`: the Potency was 6.6 nM (active) in test [1]; 1.9 nM (active) in test [2]; 1 nM (active) in [4]; 3.7 nM (active) in test [6]; 6.6 nM (active) in [7].

Turning to `CN(C)CCCN=c1c2ccccc2n(C)c2[nH]c(=O)n(C)c(=O)c12`, the Potency in test [1] was 18700 nM (active); in test [2] it was 16600 nM (active); in test [3] it was 18700 nM (active); in [5] it was 6620 nM (active); in test [6] it was 14800 nM (active); in [7], 8330 nM (active).

As for `CC1(C)CCC(c2ccc(Cl)cc2)=C(CN2CCN(c3ccc(C(=O)NS(=O)(=O)c4ccc(N[C@H](CCN5CCOCC5)CSc5ccccc5)c(S(=O)(=O)C(F)(F)F)c4)cc3)CC2)C1`, the Potency in test [1] was 187 nM (active); in [2], 469 nM (active); in test [3], 9350 nM (active); in [4], 1 nM (active); in test [5], 5260 nM (active).

In the case of `CCOc1cc2ncc(C#N)c(Nc3ccc(F)c(Cl)c3)c2cc1NC(=O)C=CCN(C)C`, the Potency in [1] was 4180 nM (active); in [2] it was 14800 nM (active); in [3], 4690 nM (active); in [4], 74.3 nM (active); in [8] it was 264 nM (active); in test [5], 11800 nM (active). Besides, in test [6], the Potency is 16600 nM (active).

Consider `Cc1cc(Nc2nc(N[C@@H](C)c3ccc(F)cc3)c(C#N)cc2F)n[nH]1`, for which the Potency was 3320 nM (active) in [1]; 935 nM (active) in test [2]; 833 nM (active) in test [3]; 418 nM (active) in test [4]; 1050 nM (active) in test [6]; 16600 nM (active) in [7].

Turning to `CC(C)c1cc(C(=O)N2Cc3ccc(CN4CCN(C)CC4)cc3C2)c(O)cc1O`, the Potency was 418 nM (active) in test [1]; 332 nM (active) in test [2]; 235 nM (active) in test [3]; 26.4 nM (active) in [4]; 105 nM (active) in [8]; 418 nM (active) in test [6].

Turning to `Cn1c(=O)n(-c2ccc(C(C)(C)C#N)cc2)c2c3cc(-c4cnc5ccccc5c4)ccc3ncc21`, the Potency in test [1] is 118 nM (active); in [2], 52.6 nM (active); in [3], 13.2 nM (active); in test [4] it was 1480 nM (active); in [8], 743 nM (active); in test [6], 33.2 nM (active). Moreover, the Potency in test [7] was 4180 nM (active).

Regarding `COCCn1c2c([n+](Cc3cnccn3)c1C)C(=O)c1ccccc1C2=O`, the Potency in test [1] is 4.2 nM (active); in [2] it was 26.4 nM (active); in test [3], 5.3 nM (active); in test [4], 296 nM (active); in test [8], 7.4 nM (active); in [6] it was 37.2 nM (active). In addition, the Potency in test [7] is 5.9 nM (active).

On to `OCc1ccc(-c2ccc(-c3ccc(CO)s3)o2)s1`, for which the Potency was 3720 nM (active) in [1]; 29600 nM (active) in [2]; 18700 nM (active) in [3]; 1870 nM (active) in test [4]; 16600 nM (active) in test [8]; 20900 nM (active) in [6]. Besides, the Potency in test [7] was 3320 nM (active).

Regarding `Cn1c2cc(S(C)=O)sc2c2cnn(Cc3cccc(N)c3)c(=O)c21` (stereo not drawn), the Potency result in test [1], in test [2] and in test [3] was “inactive” throughout. Also, the viability in test [6] is 114%.

Consider `Nc1ccn([C@@H]2CS[C@H](CO)O2)c(=O)n1`, for which the Potency result in test [1], in test [2], in [8] and in [5] was “inactive” each time. Further, the viability in [6] was 127%.

As for `O=C(NCCS(=O)(=O)c1ccc(C(F)(F)F)cn1)c1ccc(Cl)cc1`, the Potency result in [9] and in test [2] was “inactive” in each case.

`CN(C)CC(C)(C)CNc1nn2c(-c3ccccc3)nnc2cc1C1CCC1`: the Potency entry in test [9] is “inactive”.
